± gives the standard deviation.
Test system: OVCAR-3-derived ovarian cancer stem-like cells (spheroids)
Assay: cell growth relative to untreated control; higher = more growth (less inhibition)
Settings: 2.29 µM; 96 h
Outline: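 Viability of stem-like cells from OVCAR-3 spheroids was assessed with TOX8 resazurin fluorescence at ex 560/em 590 nm. The cells had been trypsin-dissociated, seeded at 50,000 cells/mL in stem cell medium in ultra-low attachment 96-well plates and preincubated 24 h, then treated with compounds at 2.29 uM for 96 h at 37°C, 5% CO2, in 4 replicate wells, with fluorescence read after 4 h. Results were converted to percent growth against untreated wells after blank subtraction and Grubbs outlier removal.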

| SMILES | cell growth [%] |
| --- | --- |
| COc1cc(/C=C2\S/C(=N/Nc3nc(-c4ccc(Br)cc4)cs3)NC2=O)cc(OC)c1OC | 91.9 ± 19 |
| C/C=C(\CCC1NCCc2c1[nH]c1ccccc21)[Si](C)(C)C (stereo not drawn) | 86.5 ± 9.4 |
| CN(C)CCOC1(Cc2ccc(F)cc2)CCC(C(C)(C)C)CC1 (stereo not drawn) | 109 ± 34 |
| O=C(/C=C/c1c(O)ccc2ccccc12)c1cccc(O)c1 | 94.3 ± 20 |
| O=S1(=O)CCN(c2ccccc2CC(c2c[nH]c3ccccc23)c2c[nH]c3ccccc23)CC1 | 104 ± 24 |
| Cc1ccc2[nH]c(O)c(N=Nc3ccccc3[N+](=O)[O-])c2c1 | 108 ± 15 |
| Cc1cc(-c2nc3ccccc3s2)ccc1N | 73.6 ± 9 |
| O=C1/C(=C/c2cccs2)Oc2ccccc21 | 94 ± 12 |
| C/C(=N\NC(=S)N1CCC1)c1ccccn1 | 20.6 ± 4 |
| COC(=O)/C(=N\NC(=O)c1ccccc1O)C(C#N)c1ccccc1 (stereo not drawn) | 99.9 ± 33 |
| Nc1nc2n[nH]nc2c(=O)[nH]1 | 91.6 ± 14 |
| COc1ccc(C2C(C)C(=O)C(C)C(c3ccc(OC)cc3)N2N=O)cc1 (stereo not drawn) | 110 ± 23 |
| O=S(=O)(O)c1cc(N=Nc2cc(S(=O)(=O)O)c3cccnc3c2O)ccc1/C=C/c1ccc(N=Nc2cc(S(=O)(=O)O)c3cccnc3c2O)cc1S(=O)(=O)O | 93.7 ± 14 |
| CC1=NC(C(C)C)C(=O)O1 (stereo not drawn) | 122 ± 74 |
| Nc1cc2[nH]cnc2c(=O)[nH]1 | 77.1 ± 7.5 |
| COCC(=O)OC1CCn2c1nc1c2C(=O)C(C)=C(NC(C)=O)C1=O (stereo not drawn) | 76.1 ± 12 |
| O=c1cnn(C2OC(CO)C(O)C2O)c(=S)[nH]1 (stereo not drawn) | 100 ± 24 |
| COc1ccc(N=C2C(=Nc3ccc(OC)cc3)N(c3ccc(N(C)C)cc3)C(=S)N2c2ccc(OC)cc2)cc1 | 72.3 ± 12 |
